Consider 97 compounds from PubChem BioAssay AID485364 (National Center for Advancing Translational Sciences (NCATS), 2010).

The campaign covered roughly 360,000 compounds. About 11,000 (3.1%) were called active. Entries that show only a call come without a potency. About 4% were inconclusive and are not listed. Calls follow the shape of the dose curve; as a rule, active = well fitted inhibition curve with a large enough effect; inconclusive = small, poorly fitted or top-dose-only effect; inactive = no such curve, though single readings can be large or run the other way. The full list was thinned out, with actives kept by preference.
Potency is read from the fitted curve at half-maximal effect.

The assay deals with Schistosoma mansoni thioredoxin glutathione reductase (TGR) (UniProt Q962Y6). The assay can be described thus: qHTS Assay for the Inhibitors of Schistosoma Mansoni Peroxiredoxins. Also: nearly all actives have a fitted effect of over 60% in size. The conditions noted are these: purified TGR, DTNB reduction, TNB absorbance 405 nm; series mostly up to 114 µM. The method in brief:
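Kinetic colorimetric format: TGR-catalysed, NADPH-driven DTNB reduction monitored via TNB absorbance. Enzyme dispensed at 20 nM; compound exposure 15 min at room temperature before reaction start.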
On the technique in general: Quantitative high-throughput screening tests each substance at several concentrations.
For the compound `CC(=O)c1ccc(NC(=O)N[C@@H](Cc2ccccc2)C(=O)O)cc1`, the Potency entry is “inactive”.

Turning to `CCN(CCCNC(=O)c1cc(Nc2ccc(OC)cc2)nc2ccccc12)c1cccc(C)c1`, the Potency result was “inactive”.

As to `CCN(CCCNC(=O)Cn1ncc2c([nH]c3ccccc32)c1=O)c1cccc(C)c1`, the Potency entry is “inactive”.

On to `O=C(CSc1ncc(S(=O)(=O)c2ccc(Br)cc2)c(=O)[nH]1)Nc1ccc2c(c1)OCCO2`, for which the Potency result was “inactive”.

Regarding `CCCC12CN3CC(C)(CN(C1)C3c1ccccc1Cl)C2=O` (configuration not stated), the Potency result is “inactive”.

For `CCOC(=O)C(NS(=O)(=O)c1ccc(C)cc1)(C(F)(F)F)P(=O)(OCC(C)C)OCC(C)C` (configuration not stated), the Potency is 22.4 µM (active).

With `CC(C)(C)c1ccc(C(=O)NNC(=O)Cc2ccccc2)cc1`, the Potency entry is “inactive”.

As to `Cc1ccccc1-c1nc2cc(NC(=O)c3cccc(OCCC(C)C)c3)ccc2o1`, the Potency entry was “inactive”.

As for `O=C(c1cnn(-c2ccc(F)cc2)c1-n1cccc1)N1CCN(c2ccc(F)cc2)CC1`, the Potency result was “inactive”.

For the compound `COc1ccc(CCNC2=CC(=O)CC(C)(C)C2)cc1`, the Potency result is “inactive”.

`COc1ccc(N2CCN(C(c3cc4ccc(C)cc4[nH]c3=O)c3nnnn3C3CCCC3)CC2)cc1` (configuration not stated): the Potency result is “inactive”.

Turning to `CCOC(=O)c1cnc(COc2ccccc2Cl)[nH]c1=O`, the Potency result is “inactive”.

Consider `COc1ccc(-c2[nH]nc3c2C(c2ccncc2)C(C#N)=C(N)O3)cc1` (configuration not stated), for which the Potency entry is “inactive”.

`COc1ccc(Br)c2c1C(=O)CC2`: the Potency was 35.5 µM (active).

With `CCN(CC)S(=O)(=O)c1nnc(NC(=O)COc2ccccc2Cl)s1`, the Potency result was “inactive”.

`S=C(NCC1CCCO1)N1CCN(c2ccc(Cl)c(Cl)c2)CC1` (configuration not stated): the Potency result was “inactive”.

As to `O=C(Nc1ccccc1N1CCOCC1)c1ccncc1`, the Potency result was “inactive”.

`CCOC(=O)c1cc2c(=O)n3ccccc3nc2n(CCCOC)c1=NC(=O)C(C)(C)Oc1ccc(Cl)cc1`: the Potency entry was “inactive”.

Consider `COc1cccc(C(=O)NC2=NC(c3ccc(N(C)C)cc3)CC(=O)N2)c1` (configuration not stated), for which the Potency entry was “inactive”.

Turning to `COc1cccc(NC(=O)Nc2ccc3c(c2)N(C)C(=O)c2ccccc2S3)c1`, the Potency result is “inactive”.

As for `Cc1cc(OCC(=O)NCC2(N(C)C)CCCCC2)cc(C)c1Cl`, the Potency result was “inactive”.

With `Cc1ccccc1NC(=O)c1cc2c([nH]c1=O)CC(C)(C)CC2=O`, the Potency result is “inactive”.

With `O=C(CSc1ccc(-c2ccc(F)cc2)nn1)Nc1ccc2c(c1)OCCO2`, the Potency entry is “inactive”.

In the case of `Cc1nnc(NCc2ccccc2)c2c1nnn2Cc1ccc(F)cc1`, the Potency result is “inactive”.

On to `O=C(O)CSc1ccc(S(=O)(=O)N2CCCC2)cn1`, for which the Potency was 50.1 µM (active).

As to `CC[N+](C)(CC)CCC[n+]1c(-c2ccccc2)c2cc(N)ccc2c2ccc(N)cc21`, the Potency was 39.8 µM (active).

Take `Cc1nc2nc(SCC(=O)N(Cc3ccccc3)C(C)C)nn2c(C)c1Cc1ccccc1Cl`: the Potency entry was “inactive”.

Consider `O=C(CSc1nc2ccccc2nc1Cc1ccccc1)N1CCCCC1`, for which the Potency result was “inactive”.

For `O=C(/C=C/c1ccco1)NC(=S)N1CCCCC1`, the Potency was 25.1 µM (active).

Regarding `O=C(NC1CCCCC1)c1ccc2c(c1)N(Cc1ccc(Cl)cc1)C(=O)c1ccccc1S2=O` (configuration not stated), the Potency entry was “inactive”.

Turning to `Cc1noc(/C=C/N(C)C)c1S(=O)(=O)N1CCCC(C(=O)Nc2cccc(F)c2)C1` (configuration not stated), the Potency result was “inactive”.

In the case of `Cc1ccc(CN2CCN(Cc3ccc4ncccc4c3)CC2CCO)cc1` (configuration not stated), the Potency result is “inactive”.

For the compound `Cc1ccc(C(=O)NC(=S)Nc2ccccc2C)cc1`, the Potency is 31.6 µM (active).

`COc1cc(NS(=O)(=O)c2ccc(NC(=O)c3ccc(S(=O)(=O)N4CCCCC4)cc3)cc2)ncn1`: the Potency entry was “inactive”.

As for `Cc1oc2ncnc(N3CCCCC3)c2c1C(=O)N1CCN(c2cccc(Cl)c2)CC1`, the Potency entry is “inactive”.

For `C/C=C\C=C\C(=O)N1CC2(CC(c3cccc(NC(=O)/C(C)=C\C)c3)=NO2)C[C@H]1C(N)=O` (some centres not stated), the Potency is 7.94 µM (active).

As for `CCn1c(=O)cc(SCC(=O)NCc2ccc3c(c2)OCO3)c2ccccc21`, the Potency result is “inactive”.

In the case of `COc1ccccc1-c1noc(CSc2nnc(-c3ccccc3)n2-c2ccc(C)c(C)c2)n1`, the Potency entry was “inactive”.

Regarding `CCOc1ccc(C(C)=O)cc1COC(=O)CN1C(=O)NC2(CCCC2)C1=O`, the Potency is 10 µM (active).

For the compound `COc1cccc(-c2nc(S(=O)(=O)c3ccc(C)cc3)c(NCc3ccccc3)o2)c1`, the Potency was 44.7 µM (active).

Regarding `CCOc1ccc(C(=O)c2cn(Cc3ccccc3OC)c3ccc(F)cc3c2=O)cc1`, the Potency result was “inactive”.

As for `Fc1ccc(C(Nc2ccc(Cl)c(C(F)(F)F)c2)c2nnc(-c3ccccc3)o2)cc1` (configuration not stated), the Potency result was “inactive”.

With `O=C(CSc1nc2c(c(=O)[nH]1)CN(Cc1ccc3c(c1)OCO3)CC2)Nc1cc(F)ccc1F`, the Potency entry is “inactive”.

Consider `O=C(C1=C[C@H](c2coc3ccccc3c2=O)C[C@H](OCc2ccc(CO)cc2)O1)N1CCN(Cc2ccccc2)CC1`, for which the Potency result is “inactive”.

With `O=C(CN1CCN(S(=O)(=O)/C=C/c2ccccc2)CC1)NC(=O)NCc1ccco1`, the Potency was 28.2 µM (active).

For `CC(C)c1ccc(C2C(C(=O)c3ccco3)=C(O)C(=O)N2CC2CCCO2)cc1` (configuration not stated), the Potency result is “inactive”.

Consider `CCc1ccccc1N1C(=O)CN(S(=O)(=O)CC)CC1(C)C(=O)NC1CCCCC1` (configuration not stated), for which the Potency entry was “inactive”.

With `Cc1ccc(S(=O)(=O)NCCC(=O)Nc2ccc(C)c(Cl)c2)cc1C`, the Potency result was “inactive”.

Turning to `S=C(NCc1ccc2c(c1)OCO2)NCc1ccco1`, the Potency was 35.5 µM (active).

Take `CCOC(=O)c1oc2c(CN3CCN(CCO)CC3)c(O)c(CC)cc2c(=O)c1-c1nc2ccccc2s1`: the Potency result is “inactive”.

As for `Cc1[nH][nH]c(=O)c1C(c1ccc(-c2ccc(Cl)cc2)o1)c1c(C)[nH][nH]c1=O`, the Potency is 25.1 µM (active).

In the case of `C#CCOCCOCCOCCNc1nc(N2CCN(C(=O)C(Cc3ccc(O)cc3)n3cc(C(N)CC(C)C)nn3)CC2)nc(N2CCN(C(=O)C(Cc3ccc(O)cc3)n3cc(C(N)C(C)CC)nn3)CC2)n1` (configuration not stated), the Potency entry is “inactive”.

For the compound `O=C(CSCc1cnn(-c2ccccc2)c1-n1cccc1)NCc1ccc(Cl)cc1`, the Potency result is “inactive”.

For the compound `O=C(NNC(=S)Nc1ccc(Br)cc1Cl)c1ccco1`, the Potency entry is “inactive”.

`Cc1ccc(CNC(=O)Cn2c(=O)ccc3cc(S(=O)(=O)N4CCCC4)ccc32)cc1`: the Potency result was “inactive”.

As for `Cc1oc2ccc(O)c(CN3CCC(C)CC3)c2c1C(=O)Nc1ccccc1`, the Potency result is “inactive”.

Consider `CCc1nc(-c2cc(S(=O)(=O)N3CCN(c4ccc(OC)cc4)CC3)ccc2OC)no1`, for which the Potency entry is “inactive”.

As to `COc1cc(Cl)c(C)cc1NC(=O)CSc1nnc(-c2cccnc2)n1Cc1ccco1`, the Potency is 44.7 µM (active).

With `O=C(CSc1cccc2cccnc12)N/N=C/c1cccnc1`, the Potency result is “inactive”.

Turning to `COC(=O)c1ccc(OC(=O)c2cnccn2)cc1`, the Potency is 56.2 µM (active).

Take `C#CCNC(=O)C1=C[C@@H](c2ccccc2)[C@H](CCCO)[C@@H](OCC)O1`: the Potency was 35.5 µM (active).

Turning to `CN1C(=O)/C(=C\c2cc(Br)cs2)c2ccccc21`, the Potency result was “inactive”.

As to `Cc1cccc(Cc2c(C)nc3nc(SCc4ccccc4Cl)nn3c2C)c1`, the Potency entry is “inactive”.

In the case of `CCOC(=O)c1ccc(COC(=O)c2cc(=O)[nH]c3ccccc23)o1`, the Potency entry was “inactive”.

Take `Cc1ccc(NC(=O)/C(=C\c2ccccc2)NC(=O)c2ccco2)cc1`: the Potency result was “inactive”.

In the case of `COc1ccc(-c2c(C)c3ccc(O)c(CN4CCN(C)CC4)c3oc2=O)cc1OC`, the Potency entry was “inactive”.

For `COc1cccc(C(C(=O)NC2CCCC2)N(C(=O)c2ccco2)c2cccc(C(C)=O)c2)c1OC` (configuration not stated), the Potency entry is “inactive”.

As for `O=C(c1ccc2c(c1)N(Cc1ccccc1F)C(=O)c1ccccc1S2(=O)=O)N1CCOCC1`, the Potency result is “inactive”.

As for `CCc1ccc(Nc2nn3c(=O)c4cc5c(cc4nc3s2)OCO5)cc1`, the Potency entry is “inactive”.

As to `COc1ccc(NC(=O)CCC(=O)Nc2cc(OC)c(NC(=O)c3ccco3)cc2OC)c(OC)c1`, the Potency result was “inactive”.

As for `COc1ccc(-c2onc(C)c2C)cc1S(=O)(=O)NCCc1ccccc1`, the Potency result was “inactive”.

As to `O=[N+]([O-])c1cc(C(F)(F)F)ccc1NN=C1CCCC1`, the Potency result was “inactive”.

In the case of `CCCSc1ncc(Cl)c(C(=O)Nc2sc3c(c2C(=O)NCCOC)CCCC3)n1`, the Potency result was “inactive”.

Turning to `O=C(NCc1ccccc1)C1=C[C@@H](c2ccc(C(F)(F)F)cc2)C[C@@H](OCc2ccc(CO)cc2)O1`, the Potency entry is “inactive”.

In the case of `Cc1ccc(C)c(NC(CC(=O)c2ccccc2)C(=O)OCC(=O)c2cccs2)c1` (configuration not stated), the Potency was 12.6 µM (active).

On to `O=C(Nc1ccccc1)O/N=C1\CCCCC1c1ccc([N+](=O)[O-])cc1[N+](=O)[O-]` (configuration not stated), for which the Potency entry is “inactive”.

With `CCC/C=C(\CCC)C(NC(=O)Cc1ccccc1)c1ccc(C(=O)OC)cc1` (configuration not stated), the Potency result is “inactive”.

In the case of `Cn1cnc([N+](=O)[O-])c1Sc1n[nH]c(N)n1`, the Potency is 10 µM (active).

Take `CCc1cc(C(c2ccccc2OC)N2CCOCC2)c(NC(=O)c2ccccc2)s1` (configuration not stated): the Potency is 20 µM (active).

As to `Cn1c(SCC(=O)N2CCCC2)nnc1-c1cccs1`, the Potency result is “inactive”.

Consider `Oc1c(Br)cc(/C=N/NC(=S)NCC2CCCO2)cc1Br` (configuration not stated), for which the Potency was 2.51 µM (active).

Consider `O=C(NNC(=O)c1ccco1)Nc1ccccc1`, for which the Potency result is “inactive”.

With `COc1ccc2c(c1)Cc1sc(NC(=O)c3ccccc3Br)nc1-2`, the Potency result was “inactive”.

Regarding `CCOc1ccc(C(=O)CCC(=O)Nc2ccncc2)cc1`, the Potency entry is “inactive”.

For the compound `CCc1cccc(C)c1NC(=O)COC(=O)CNC(=O)c1cccs1`, the Potency result was “inactive”.

For the compound `Cc1ccc(Nc2c(-c3ccc(C)cc3)nc3cnccn23)cc1`, the Potency result was “inactive”.

For `COc1ccc(-n2c(C)nc3c(cnn3-c3ccc(F)cc3)c2=O)cc1`, the Potency entry was “inactive”.

Turning to `O=C(Nc1ccc2nc(SCC(=O)N3CCCc4ccccc43)sc2c1)c1ccc(Cl)cc1`, the Potency entry is “inactive”.

As for `Cc1ccccc1-n1c(=O)c2ccccc2n(Cc2ccc(F)cc2)c1=O`, the Potency entry was “inactive”.

Turning to `COC(=O)c1ccccc1NC(=O)c1ccc2c(=O)n3c(nc2c1)CCCCC3`, the Potency result was “inactive”.

Consider `COc1ccc(N2C(=O)CC(Nc3ccc(F)cc3)C2=O)c([N+](=O)[O-])c1` (configuration not stated), for which the Potency result was “inactive”.

On to `Cc1ccccc1C(CC(=O)c1cccs1)C(C#N)C#N` (configuration not stated), for which the Potency was 3.16 µM (active).

Take `COc1ccc(-c2onc3ccc(C(C)=O)cc23)cc1`: the Potency entry is “inactive”.

For the compound `Cc1ccc(NC(=O)Cn2c(=O)n(-c3ccccc3)c(=O)c3c4c(sc32)CCCC4)cc1`, the Potency result is “inactive”.

For `O=C(Nc1ccc(C(=O)O)cc1)/C(=C\c1ccccc1)NC(=O)c1ccc(Br)cc1`, the Potency result was “inactive”.

With `Cc1ccccc1NC(=O)c1c(NC(=O)c2ccccc2F)sc2c1CCC(C)C2` (configuration not stated), the Potency entry is “inactive”.

In the case of `CC(=O)c1ccc(NS(=O)(=O)c2ccc(-c3cc(C)no3)s2)cc1`, the Potency entry was “inactive”.
